# Where “and” joins values, the source holds several entries; their conditions need not be identical. Identical values can stand only once. This is part of a sample that, as a whole, favours compounds with a hit. Of some 83,000 tested, about 20% had one in any assay.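 Note: values are percent growth. 100 is the growth of untreated cells, values between 100 and 0 indicate rising inhibition; between -100 and 0 indicates cell death.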 Calls of active or inactive are those of the source. The calls were made as follows: active = growth percent below 10; inactive = the rest.
# Key:
# Assay in all cases: NCI-60 one-dose screen, 48 h (100 = growth as untreated, 0 = no growth, -100 = all killed)
# Details in all cases: 10 µM unless noted
# SR leukemia = system: SR leukemia
# RPMI-8226 leukemia = system: RPMI-8226 leukemia
# OVCAR-8 ovarian = system: OVCAR-8 ovarian
# OVCAR-5 ovarian = system: OVCAR-5 ovarian
# OVCAR-4 ovarian = system: OVCAR-4 ovarian
# SK-OV-3 ovarian = system: SK-OV-3 ovarian
# IGROV1 ovarian = system: IGROV1 ovarian
# OVCAR-3 ovarian = system: OVCAR-3 ovarian
# HS 578T breast = system: HS 578T breast
# NCI/ADR-RES ovarian = system: NCI/ADR-RES ovarian
# T-47D breast = system: T-47D breast
# BT-549 breast = system: BT-549 breast
# MDA-MB-435 melanoma = system: MDA-MB-435 melanoma
# SW-620 colon = system: SW-620 colon
# MCF7 breast = system: MCF7 breast
# HCT-116 colon = system: HCT-116 colon
# HCC-2998 colon = system: HCC-2998 colon
# MDA-MB-468 breast = system: MDA-MB-468 breast
# KM12 colon = system: KM12 colon
SMILES,growth (SR leukemia),growth (RPMI-8226 leukemia),growth (OVCAR-8 ovarian),growth (OVCAR-5 ovarian),growth (OVCAR-4 ovarian),growth (SK-OV-3 ovarian),growth (IGROV1 ovarian),growth (OVCAR-3 ovarian),growth (HS 578T breast),growth (NCI/ADR-RES ovarian),growth (T-47D breast),growth (BT-549 breast),growth (MDA-MB-435 melanoma),growth (SW-620 colon),growth (MCF7 breast),growth (HCT-116 colon),growth (HCC-2998 colon),growth (MDA-MB-468 breast),growth (KM12 colon)
COc1ccc2[nH]c(=O)c(CSc3ccccc3Nc3nccc(-c4ccc(Cl)cc4)n3)cc2c1,-1.58% (active),30.4% (inactive),39.5% (inactive),84.7% (inactive),38.3% (inactive),57.7% (inactive),55.9% (inactive),39.8% (inactive),37.1% (inactive),34.4% (inactive),38% (inactive),31.6% (inactive),28.3% (inactive),50.3% (inactive),7.48% (active),11.9% (inactive),37.6% (inactive),17.3% (inactive),–
OCCn1cc(-c2nc3ccc4[nH]ncc4c3c3c2CCCC3)cn1,-3.53% (active),31.4% (inactive),44.7% (inactive),97.8% (inactive),64.2% (inactive),14.6% (inactive),52% (inactive),58.8% (inactive),21.6% (inactive),76.8% (inactive),43.5% (inactive),30.5% (inactive),12.4% (inactive),21.6% (inactive),39.3% (inactive),24% (inactive),54% (inactive),3.83% (active),18.8% (inactive)
COc1ccc(-c2cc(C(=O)OCc3ccc(Br)cc3)nn2-c2ccc(S(C)(=O)=O)cc2)cc1OC,62.8% (inactive),52.8% (inactive),87.3% (inactive),97.8% (inactive),73.3% (inactive),83.7% (inactive),95.6% (inactive),80.3% (inactive),65.4% (inactive),78.3% (inactive),48.4% (inactive),74% (inactive),89.8% (inactive),99.2% (inactive),72.1% (inactive),83.4% (inactive),95.8% (inactive),64% (inactive),93.1% (inactive)
N#Cc1cc(-c2ccc3ncnc(N4CCc5cc(F)c(Cl)cc54)c3c2)cnc1N,-25.7% (active),28.2% (inactive),44.3% (inactive),55.2% (inactive),29.5% (inactive),64.3% (inactive),-16.2% (active),16.6% (inactive),-7.07% (active),47.2% (inactive),25.8% (inactive),9.67% (active),39.2% (inactive),25.2% (inactive),4.81% (active),33.2% (inactive),50.1% (inactive),-14.7% (active),67.2% (inactive)
Clc1ccccc1Nc1nnc(-c2c[nH]c3ccccc23)o1,15.7% (inactive),4.23% (active),13.4% (inactive),29.8% (inactive),73.2% (inactive),22.1% (inactive),19.4% (inactive),9.25% (active),18.2% (inactive),-18.8% (active),27.3% (inactive),25.1% (inactive),-44.2% (active),29% (inactive),14.9% (inactive),8.25% (active),6.55% (active),-22.5% (active),–
CCN(C(=O)CN1C(=O)/C(=C/c2ccco2)SC1=S)C1CCS(=O)(=O)C1 (stereo not drawn),87.5% (inactive),101% (inactive),101% (inactive),111% (inactive),94.2% (inactive),101% (inactive),111% (inactive),103% (inactive),118% (inactive),93.6% (inactive),78.1% (inactive),97% (inactive),92.2% (inactive),102% (inactive),91.8% (inactive),98.2% (inactive),106% (inactive),61% (inactive),–
COc1ccc(C(=O)C[n+]2cccc3c4ccccc4ccc32)cc1,34.4% (inactive),25.2% (inactive),25.9% (inactive),58.3% (inactive),33.4% (inactive),50.1% (inactive),67.4% (inactive),51.7% (inactive),58.9% (inactive),97.7% (inactive),38.2% (inactive),33.2% (inactive),37.5% (inactive),–,18.1% (inactive),29.8% (inactive),48.5% (inactive),–,34.9% (inactive)
COc1ccc2[nH]c(O)c(N=NC(=O)c3ccc4nc(-c5ccc(Cl)cc5)[nH]c4c3)c2c1,34.2% (inactive),103% (inactive),48.4% (inactive),72.1% (inactive),48.9% (inactive),90.8% (inactive),78.1% (inactive),71.8% (inactive),37.7% (inactive),116% (inactive),13.5% (inactive),34.5% (inactive),81.2% (inactive),82.6% (inactive),24.5% (inactive),51.4% (inactive),64.6% (inactive),-48.3% (active),–
CN(C)c1nc(NCCNS(=O)(=O)c2ccc(C3=Nc4c(N)nc(N)nc4NC(c4ccc(C(F)(F)F)cc4)C3)cc2)nc(N2CCOCC2)n1 (stereo not drawn),3.12% (active),34.8% (inactive),43.2% (inactive),78% (inactive),58% (inactive),55.8% (inactive),45.7% (inactive),58.2% (inactive),40.7% (inactive),91.8% (inactive),24.7% (inactive),1.02% (active),44.3% (inactive),–,21.8% (inactive),17.1% (inactive),27.3% (inactive),–,47.8% (inactive)
c1n[nH]cc1-c1nc2ccc3[nH]ncc3c2c2c1CC1(CC2)COC1,5.21% (active),71.4% (inactive),52% (inactive),107% (inactive),89.7% (inactive),21.7% (inactive),55.4% (inactive),43.8% (inactive),0.359% (active),108% (inactive),26.8% (inactive),-7.9% (active),30.7% (inactive),8.89% (active),62.4% (inactive),15.4% (inactive),60.4% (inactive),-24.5% (active),56.7% (inactive)
O=C1C=CC(=CC=C2N(Cc3ccc4ccccc4c3)c3ccccc3N2Cc2ccc3ccccc3c2)C=C1,3.48% (active),-5.25% (active) and -13.4% (active),20.2% (inactive) and 24.9% (inactive),36.6% (inactive) and 47.2% (inactive),37.9% (inactive) and 27.6% (inactive),13.4% (inactive) and 46.4% (inactive),7.62% (active) and 29.5% (inactive),24.2% (inactive) and -1.46% (active),52.3% (inactive) and 32.6% (inactive),104% (inactive) and 102% (inactive),5.78% (active) and 27.5% (inactive),9.59% (active) and 29.8% (inactive),12.5% (inactive) and 8.75% (active),–,15.7% (inactive) and 14.1% (inactive),10.7% (inactive) and 14.7% (inactive),21.1% (inactive) and 33.1% (inactive),-48.9% (active) and -28.9% (active),33.8% (inactive) and 11.2% (inactive)
CN1C(=O)/C(=C\C(=O)c2cc3ccccc3oc2=O)c2ccccc21,38% (inactive),62.3% (inactive),47.3% (inactive),84.3% (inactive),74.8% (inactive),80.8% (inactive),82.3% (inactive),51.8% (inactive),57.3% (inactive),53.3% (inactive),67.4% (inactive),27.8% (inactive),85.4% (inactive),27.1% (inactive),46.5% (inactive),52.6% (inactive),74.2% (inactive),28.8% (inactive),–

# Reference: PubChem BioAssay (NCI)
